High-throughput results as filed in PubChem BioAssay.
Shown is part of a subset that was picked to be rich in hits.
U2OS ROS induce: raises reactive oxygen species in U2OS cancer cells; hit rate 2% among 46,000; AID 624156; U2OS ROS induction, H2DCF-DA fluorescence; ROS induction (% of piperlongumine), % at 10 µM; in the data active = ROS induction above about 79%, passing the limit was not always enough
NOMO-1 viab: STK33 inhibitor candidate reducing NOMO-1 cell viability; hit rate 7.5% among 37,000; inhibition, % (no concentration beside the values); AID 2330; NOMO-1 AML viability, CellTiter-Glo luminescence, 72 h; in the data active = inhibition above about 80%
Each line names hits and unclear results; the compound was inactive in the other large screens.

Cc1noc(C)c1NC(=O)N(C)C[C@@H]1Oc2ccc(NS(=O)(=O)c3ccc(Cl)cc3)cc2C(=O)N([C@@H](C)CO)C[C@@H]1C	none
COc1ccc(CN(C)C[C@H]2Oc3c(NC(=O)c4ccc(-c5nccs5)cc4)cccc3C(=O)N([C@@H](C)CO)C[C@@H]2C)cc1	none
C[C@@H]1CN([C@H](C)CO)C(=O)Cc2cc(NC(=O)Cc3ccccc3)ccc2O[C@@H]1CN(C)Cc1ccc(-c2ccccc2)cc1	U2OS ROS induce 203, NOMO-1 viab inconclusive
CC(C)NC(=O)Nc1ccc2c(c1)CC(=O)N([C@H](C)CO)C[C@@H](C)[C@@H](CN(C)Cc1ccc(Oc3ccccc3)cc1)O2	U2OS ROS induce 129
O=C1C=CC(O)(/C=C/C(=O)OC[C@H]2O[C@@H](Oc3ccc(O)cc3)[C@H](O)[C@@H](OC(=O)/C=C/C3(O)C=CC(=O)C=C3)[C@@H]2O)C=C1	U2OS ROS induce 127.4, NOMO-1 viab 87.2
CCOC(=O)c1cnc(S/C=C/C(=O)c2ccc(Cl)cc2)nc1N	NOMO-1 viab 116.7
COc1ccc(S(=O)(=O)N(C)C[C@H]2Oc3c(NC(=O)CCCCCC(=O)Nc4ccccc4N)cccc3C(=O)N([C@H](C)CO)C[C@@H]2C)cc1	none
C[C@@H]1CCCCO[C@H](CN(C)C(=O)CCC(F)(F)F)[C@@H](C)CN([C@H](C)CO)C(=O)c2cc(NS(=O)(=O)c3ccccc3)ccc2O1	none
C[C@@H]1CN([C@H](C)CO)C(=O)c2cccc(NS(=O)(=O)c3ccc(Cl)cc3)c2O[C@@H]1CN(C)S(=O)(=O)c1cn(C)cn1	none
CC(C)CCCC(C)(O)c1ccc(C(=O)O)cc1O (stereo not drawn)	none
O=C(NCC[C@@H](CNC(=O)c1cccc(O)c1O)NC(=O)c1cccc(O)c1O)c1cccc(O)c1O	NOMO-1 viab 120.4
COc1ccc(CC(=O)NCC(C)C)cc1	none
COc1ccc(S(=O)(=O)Nc2ccc3c(c2)CC(=O)N([C@@H](C)CO)C[C@@H](C)[C@@H](CN(C)S(=O)(=O)c2ccc(C)cc2)O3)cc1	none
C[C@@H]1CN([C@H](C)CO)C(=O)Cc2cc(NS(C)(=O)=O)ccc2O[C@H]1CN(C)C(=O)Nc1ccc(C(F)(F)F)cc1	none
C[C@H]1CN([C@@H](C)CO)C(=O)c2cc(NS(C)(=O)=O)ccc2O[C@H]1CN(C)S(=O)(=O)c1cn(C)cn1	none
Cc1ccc(S(=O)(=O)Nc2ccc3c(c2)CC(=O)N([C@H](C)CO)C[C@H](C)[C@H](CN(C)CC2CCCCC2)O3)cc1	NOMO-1 viab 98.6
C[C@@H]1CN([C@@H](C)CO)C(=O)c2cc(NC(=O)CCCN(C)C)ccc2O[C@H]1CN(C)S(=O)(=O)c1ccccc1	none
Cc1noc(C)c1S(=O)(=O)Nc1ccc2c(c1)CC(=O)N([C@H](C)CO)C[C@@H](C)[C@H](CN(C)CC1CCCCC1)O2	U2OS ROS induce 108.9
C=CCNC(=O)[C@@H]1[C@H]2C(=O)O[C@H](c3ccccc3)[C@H](c3ccccc3)N2[C@H](c2ccccc2OCCO)[C@@]12C(=O)N(C(=O)OCCOC)c1ccccc12	U2OS ROS induce 183 (no result: NOMO-1 viab)
C[C@@H]1CN([C@H](C)CO)C(=O)c2cccc(NC(=O)c3ccc(-c4nccs4)cc3)c2O[C@@H]1CN(C)Cc1ccc(Oc2ccccc2)cc1	U2OS ROS induce inconclusive, NOMO-1 viab 88.6
C=CCNC(=O)[C@@H]1[C@H]2C(=O)O[C@H](c3ccccc3)[C@H](c3ccccc3)N2[C@H](c2ccc(O)cc2)[C@@]12C(=O)Nc1ccc(C#CC3(O)CCCCCC3)cc12	none (no result: NOMO-1 viab)
COc1ccc(NC(=O)Nc2cccc3c2O[C@H](CN(C)C(=O)NC2CCCCC2)[C@@H](C)CN([C@@H](C)CO)C3=O)cc1	none
O=C(CSc1nc2c(sc3ccccc32)c(=O)n1CC1CCCO1)c1ccccc1 (stereo not drawn)	U2OS ROS induce 112 (no result: NOMO-1 viab)
C[C@H]1CN([C@@H](C)CO)C(=O)c2cccc(NC(=O)Nc3ccc4c(c3)OCO4)c2O[C@@H]1CN(C)Cc1ccc(-c2ccccc2)cc1	none
COc1cc(NC(=O)COc2ccc(Cl)cc2Cl)ccc1NC(=O)c1ccccc1Cl	none
C[C@@H]1CN([C@@H](C)CO)C(=O)Cc2cc(NC(=O)c3ccncc3)ccc2O[C@@H]1CN(C)Cc1ccc(Oc2ccccc2)cc1	none
COc1cccc2cc(-c3nnc(SCC(=O)Nc4cccc(Br)c4)n3C)oc12	NOMO-1 viab 107
C[C@H](CO)N1C[C@H](C)[C@@H](CN(C)C(=O)Nc2ccc3c(c2)OCO3)Oc2ccc(NC(=O)Nc3ccccc3)cc2C1=O	none
C[C@H](CO)N1C[C@H](C)[C@H](CN(C)C)Oc2c(NC(=O)CCCCCC(=O)Nc3ccccc3N)cccc2C1=O	none
COc1ccc(S(=O)(=O)Nc2cccc3c2O[C@H](CN(C)CC2CCCCC2)[C@H](C)CN([C@@H](C)CO)C3=O)cc1	none
Cc1noc(C)c1NC(=O)N(C)C[C@H]1Oc2ccc(NC(=O)CCC(F)(F)F)cc2C(=O)N([C@@H](C)CO)C[C@H]1C	none
COc1cc(OC)cc(-c2nnc(SCC(=O)c3cccc([N+](=O)[O-])c3)o2)c1	none (no result: U2OS ROS induce)
